Screening results deposited in PubChem BioAssay by Johns Hopkins Ion Channel Center.
Shown are actives, neighbours in structure and some others; about 2.4% of the full set was active somewhere.
CHT inh – inhibitors of human choline transporter CHT | High affinity choline transporter 1 (Homo sapiens), Q9GZV3 | CHT-expressing cells, membrane potential dye, choline response; stronger effect = lower value | B-score at 10 µM | actives 0.86% (n = 310,000);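 active means B-score over 3 SD under the library average, and starting fluorescence ratio not unusually high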;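 further: choline stimulus applied at its EC90 after an EC20 pre-addition; B-score computed on integrated fluorescence ratio after choline addition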
Target sequence (Q9GZV3 whole entry, looked up): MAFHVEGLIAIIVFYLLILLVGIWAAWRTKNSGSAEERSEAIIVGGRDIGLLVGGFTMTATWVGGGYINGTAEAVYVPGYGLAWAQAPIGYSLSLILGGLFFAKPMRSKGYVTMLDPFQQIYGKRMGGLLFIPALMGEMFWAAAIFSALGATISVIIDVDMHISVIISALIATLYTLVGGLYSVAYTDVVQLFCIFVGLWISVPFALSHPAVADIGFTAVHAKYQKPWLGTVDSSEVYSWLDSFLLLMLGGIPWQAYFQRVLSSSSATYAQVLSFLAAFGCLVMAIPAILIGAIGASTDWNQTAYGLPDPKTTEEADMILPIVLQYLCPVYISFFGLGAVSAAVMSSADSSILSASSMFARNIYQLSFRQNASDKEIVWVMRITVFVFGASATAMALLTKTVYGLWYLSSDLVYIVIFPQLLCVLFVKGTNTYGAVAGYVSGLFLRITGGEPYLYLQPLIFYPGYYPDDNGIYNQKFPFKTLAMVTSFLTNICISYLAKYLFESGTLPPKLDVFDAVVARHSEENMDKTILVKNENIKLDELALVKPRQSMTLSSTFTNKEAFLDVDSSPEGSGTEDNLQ
ANO1 block – TMEM16A chloride channel inhibitors, primary screen, cell-based, HTS; HEK293 TMEM16A/YFP iodide influx fluorescence, ionomycin; normalized B-score (activity score, 25-100; higher = stronger inhibition) at 10 µM; actives 1.2% (n = 310,000); AID 588511, 2011;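 active means ratio plate-corrected score three or more library SD toward inhibition, starting fluorescence score within five deviations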;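 further: score derived from kinetic fluorescence span divided by baseline fluorescence per well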
CHT PAM – CHT positive allosteric modulators, primary screen, cell-based, membrane potential dye, choline EC20 | CHT-expressing cells; stronger effect = higher value; LV-AA mutant CHT in HEK293 cells | B-score at 10 µM | actives 0.49% (n = 310,000) | AID 488977, 2010;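 active means initial fluorescence not abnormally high and integrated response B-score, plate-corrected, over 3 SD above library mean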
TMEM16A act – TMEM16A chloride channel activators or potentiators, primary screen, cell-based, HTS. HEK293 TMEM16A/YFP-H148Q/I152L, iodide quench fluorescence; stronger effect = lower value. actives 0.3% (n = 340,000). Anoctamin-1 (Mus musculus), Q8BHY3. B-score at 10 µM;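 active means fluorescence-ratio B-score plate-corrected deviation score at least 3 library SD below zero, with starting fluorescence score within 5 deviations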;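 further: channel opened by trigger with iodide after compound preincubation; score built on the fluorescence ratio of max minus min over baseline; more negative score means more quench and so TMEM16A activation or potentiation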
The depositor's hits bear a star.

Results for CCc1ccc(NC(=S)N(CCCN2CCOCC2)Cc2ccccn2)cc1 ?
CHT inh: inactive; ANO1 block: inactive; CHT PAM: inactive; TMEM16A act: inactive

What do the screens show for `COc1ccccc1C(=O)NCCC(=O)N1CCN(c2ccccc2O)CC1`?
CHT inh: inactive; ANO1 block: inactive; CHT PAM: inactive; TMEM16A act: inactive

How did Cc1ccc(-n2nc3c(=O)n(C(C)C(=O)NCCc4cccs4)nc(C)c3c2C)cc1 (stereo not given) do in these assays?
CHT inh: -5.54*; ANO1 block: inactive; CHT PAM: inactive; TMEM16A act: inactive

How did Oc1ccccc1-c1nc(NCc2ccco2)c2ccccc2n1 do in these assays?
CHT inh: inactive; ANO1 block: inactive; CHT PAM: inactive; TMEM16A act: inactive

Results for CCCC(=O)Nc1nnc(SCC(=O)N2CCCCC2)s1 ?
CHT inh: inactive; ANO1 block: inactive; CHT PAM: inactive; TMEM16A act: inactive

Results for N#Cc1cc2[nH]c3ccccc3c2[n+](-c2ccc([N+](=O)[O-])cc2)c1N ?
CHT inh: inactive; ANO1 block: inactive; CHT PAM: 8.83*; TMEM16A act: inactive

What do the screens show for `CC1CC(=O)c2c(cc3c(-c4c(O)cc(O)c5c(O)c6c(cc45)OC(C)CC6=O)c(O)cc(O)c3c2O)O1` (stereo not given)?
CHT inh: inactive; ANO1 block: inactive; CHT PAM: inactive; TMEM16A act: -19.9*

What do the screens show for `Cc1c(Br)c(O)c(Br)c2sc(=O)oc12`?
CHT inh: -8.16*; ANO1 block: inactive; CHT PAM: inactive; TMEM16A act: inactive

Results for NS(=O)(=O)c1ccc(CCNCc2ccccc2OCc2ccc(F)cc2)cc1 ?
CHT inh: inactive; ANO1 block: inactive; CHT PAM: inactive; TMEM16A act: inactive

How did Cc1ccc(NC(=O)CN2C(=O)S/C(=C/c3ccc(-c4cc(C(=O)O)ccc4C)o3)C2=O)cc1C do in these assays?
CHT inh: inactive; ANO1 block: 100*; CHT PAM: inactive; TMEM16A act: inactive

What do the screens show for `Cc1c(C(=O)Nc2nc3ccccc3[nH]2)oc2ccc(Br)cc12`?
CHT inh: inactive; ANO1 block: inactive; CHT PAM: inactive; TMEM16A act: -4.62*

How did O=C(CCSc1nc(-c2ccco2)cc(C(F)(F)F)n1)NCc1ccccn1 do in these assays?
CHT inh: inactive; ANO1 block: inactive; CHT PAM: inactive; TMEM16A act: -14.8*

Results for Cc1ccc(S(=O)(=O)c2nc(S(C)(=O)=O)sc2N2CC(C)OC(C)C2)cc1 (stereo not given) ?
CHT inh: inactive; ANO1 block: inactive; CHT PAM: inactive; TMEM16A act: inactive

What do the screens show for `Cc1onc(-c2ccccc2Cl)c1C(=O)Nc1cccc2cccnc12`?
CHT inh: inactive; ANO1 block: 100*; CHT PAM: inactive; TMEM16A act: inactive

How did COc1ccc(N(CC(=O)NCc2ccccc2C)S(=O)(=O)c2ccccc2[N+](=O)[O-])c(OC)c1 do in these assays?
CHT inh: inactive; ANO1 block: inactive; CHT PAM: inactive; TMEM16A act: inactive

What do the screens show for `Cc1ccccc1-c1nnc(NC(=O)c2ccc(N3C(=O)CCC3=O)cc2)s1`?
CHT inh: inactive; ANO1 block: inactive; CHT PAM: inactive; TMEM16A act: inactive

How did Cc1cc(Nc2cccc(F)c2)nc(NCc2ccccc2)n1 do in these assays?
CHT inh: inactive; ANO1 block: inactive; CHT PAM: inactive; TMEM16A act: inactive

How did O=C(Nc1ncc(S(=O)(=O)c2ccc([N+](=O)[O-])cc2)s1)c1ccc2ccccc2c1 do in these assays?
CHT inh: inactive; ANO1 block: 100*; CHT PAM: inactive; TMEM16A act: inactive

Results for Cc1ccc(SCc2c(C#N)c3ccccc3n2C)cc1 ?
CHT inh: inactive; ANO1 block: 25*; CHT PAM: inactive; TMEM16A act: inactive

What do the screens show for `O=C(c1ccc(CS(=O)(=O)c2ccc(Br)cc2)o1)N1CCN(c2ccccn2)CC1`?
CHT inh: inactive; ANO1 block: inactive; CHT PAM: inactive; TMEM16A act: -7.84*

How did O=C(Nc1cc([N+](=O)[O-])ccc1Cl)C(Sc1ccccc1)c1ccccc1 (stereo not given) do in these assays?
CHT inh: inactive; ANO1 block: inactive; CHT PAM: inactive; TMEM16A act: inactive

Results for O=C1[C@H]2[C@@H](c3ccc(F)cc3)N3C(=O)N(c4cccc(Br)c4)C(=O)[C@@]3(Cc3ccccc3)[C@H]2C(=O)N1C1CCCCC1 ?
CHT inh: inactive; ANO1 block: inactive; CHT PAM: inactive; TMEM16A act: inactive

Results for C[C@@H]1CC[C@]2(C(=O)O[C@@H]3O[C@H](CO)[C@@H](O)[C@H](O)[C@H]3O)CC[C@]3(C)C(=CCC4[C@@]5(C)CC[C@H](O[C@@H]6OC[C@H](O)[C@H](O[C@@H]7O[C@H](CO)[C@@H](O)[C@H](O)[C@H]7O)[C@H]6O)C(C)(C)C5CC[C@]43C)C2[C@]1(C)O (stereo not given in full) ?
TMEM16A act: inactive

What do the screens show for `COc1ccc(NC(=O)C2CCN(Cc3cnn(-c4ccccc4)c3-n3cccc3)CC2)cc1OC`?
CHT inh: inactive; ANO1 block: inactive; CHT PAM: inactive; TMEM16A act: inactive

How did O=C(C/C=N\OCc1ccc([N+](=O)[O-])cc1)Nc1ccc(F)cc1F do in these assays?
CHT inh: inactive; ANO1 block: inactive; CHT PAM: inactive; TMEM16A act: inactive

Results for COC(=O)C1=C(C)N(Cc2ccccc2)C(=NCc2ccccc2)N[C@H]1c1ccccc1 ?
TMEM16A act: inactive

What do the screens show for `CCCCn1c(N)c(N(Cc2ccccc2OC)C(=O)CCSC)c(=O)[nH]c1=O`?
CHT inh: inactive; ANO1 block: inactive; CHT PAM: inactive; TMEM16A act: inactive

Results for N/C(=N\OC(=O)c1cc(Cl)ccc1Cl)c1ccncc1 ?
CHT inh: inactive; ANO1 block: inactive; CHT PAM: inactive; TMEM16A act: -10.4*

How did O=C(/C=C/c1cccc(Cl)c1)N1CCC(Cc2ccccc2)CC1 do in these assays?
CHT inh: inactive; ANO1 block: inactive; CHT PAM: inactive; TMEM16A act: inactive

How did CCOc1ccccc1N1CCN(CC(=O)NCCc2ccc(S(N)(=O)=O)cc2)CC1 do in these assays?
CHT inh: inactive; ANO1 block: inactive; CHT PAM: inactive; TMEM16A act: -5.45*

What do the screens show for `Nc1c(SCCC(=O)O)ccc2c1C(=O)c1ccccc1C2=O`?
CHT inh: inactive; ANO1 block: inactive; CHT PAM: inactive; TMEM16A act: -5.32*

Results for O=C(/C=C/c1ccc(O)c(O)c1)OCCc1ccccc1 ?
CHT inh: inactive; ANO1 block: 100*; CHT PAM: inactive; TMEM16A act: inactive
